Results: PubChem BioAssay AID651558 (National Center for Advancing Translational Sciences (NCATS), 2012)
The whole screen tested about 1,200 compounds, of which about 480 (40%) were called active. Inconclusive results (about 29%) are left out. Calls follow the shape of the dose curve; as a rule, active = well fitted inhibition curve with a large enough effect; inconclusive = small, poorly fitted or top-dose-only effect; inactive = no such curve, though single readings can be large or run the other way. The list shows a part of the results.

assay: qHTS Assay to Find Inhibitors of Chronic Active B-Cell Receptor Signaling: Hit Validation in Primary Screen; conditions: ABC-DLBCL IkB-luc/CBR ratio luminescence, 4 h; series mostly up to 46.1 µM; also: nearly all actives have a fitted effect of over 75% in size
In short: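 TMD8 ABC-DLBCL cells carrying doxycycline-inducible IkBa-green luciferase fusion and free red luciferase, 0.5% FBS, dosed 46 uM–3 nM with doxycycline for 4 h at 37C. Green/red luminescence ratio normalized to basal and 10 uM MG-132.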
Potency is read from the fitted curve at half-maximal effect.

| SMILES | Potency |
| --- | --- |
| OCC1OC(n2cnc3c(NC4CCCCC4)ncnc32)C(O)C1O (stereo not drawn) | 1460 nM (active) |
| COc1cc(OC)c2c(-c3cccc(-c4ccc(OC)c(F)c4)c3)cc(=O)oc2c1 | 1160 nM (active) |
| CCOC(=O)C1=C(O)/C(=C/c2ccc(OCC(=O)O)c(OCC)c2)SC1=Nc1ccccc1 | inactive |
| O=C(N/N=C/C(Br)=C\c1ccccc1)c1n[nH]c2c1CCC2 | 2060 nM (active) |
| Nc1nc(Cl)nc2c1ncn2[C@@H]1O[C@H](CO)[C@@H](O)[C@H]1O | 920 nM (active) |
| N#C/C(=C\c1cn(Cc2ccc(F)cc2)c2ccccc12)C(=O)NCc1ccco1 | inactive |
| CC(/C=N/NC(=O)c1n[nH]c2c1CCC2)=C\c1ccccc1 | 580 nM (active) |
| Cc1ccccc1N=Nc1c(C)[nH]n(C(N)=S)c1=O | inactive |
| CC1=NN(C(N)=S)C(=O)C1N=Nc1cccc(C)c1 (stereo not drawn) | inactive |
| Cc1nn(-c2ccccc2)c(C)c1/C=N/NC(=O)c1cc(-c2cccs2)[nH]n1 | 3260 nM (active) |
| Nc1ncnc2c1ncn2C1OC(C(=O)NC2CC2)C(O)C1O (stereo not drawn) | 58 nM (active) |
| COc1ccc(-c2cccc(-c3cc(=O)oc4cc(OC)cc(OC)c34)c2)cc1 | 1160 nM (active) |
| C=CCNC(=S)N/N=C/c1ccc(C)cc1C | inactive |
| COC(=O)Nc1nc(-c2ccccc2)c(C(=O)c2ccc(Cl)cc2)s1 | 3660 nM (active) |
| COc1cc(-c2noc(C)c2C#Cc2ccc(N)cc2)cc(OC)c1OC | 2910 nM (active) |
| Cc1cccc(NS(=O)(=O)c2ccc(C3CCCCC3)cc2)n1 | inactive |
| OC[C@H]1O[C@@H](n2cnc3c(NC4CCCC4)ncnc32)[C@H](O)[C@@H]1O | 1840 nM (active) |
| COc1ccc(/C=N/NC(=O)c2[nH]c3ccc(Br)cc3c2-c2ccccc2)c(C(=O)O)c1OC | inactive |
| O=C(Cc1n[nH]c(=O)c2ccccc12)OCC(=O)c1ccc2c(c1)OCCO2 | 20600 nM (active) |
| CCN(CC)c1ccc(Nc2cc3n(c(=O)n2)CCc2cc(OC)c(OC)cc2-3)cc1 | inactive |
| Cc1c(CCC(=O)N2CCC[C@H]2C(=O)O)c(=O)oc2cc3oc4c(c3cc12)CCCC4 | 23100 nM (active) |

| SMILES | Potency |
| --- | --- |
| CCc1nnc(NC(=S)Nc2ccccc2)s1 | 651 nM (active) |
| Cc1cc(=O)[nH]c2ccc(S(=O)(=O)Nc3ccc(O)cc3)cc12 | inactive |
| CCN1C(=O)c2cccc3c(S(=O)(=O)Nc4ccccc4O)ccc1c23 | inactive |
| O=C(CSc1ncccc1C(=O)O)c1ccc2ccccc2c1 | inactive |
| C=CCNc1ncnc2c1ncn2C1OC(CO)C(O)C1O (stereo not drawn) | 23100 nM (active) |
| NNC(=O)c1[nH]c2ccc([N+](=O)[O-])cc2c1-c1ccccc1 | inactive |
| C(=N\Nc1nc2ccccc2[nH]1)/C1CCCCC1 | inactive |
| OC[C@H]1O[C@@H](n2cnc3c(NC4CCCC4)nc(Cl)nc32)[C@H](O)[C@@H]1O | 1300 nM (active) |
| COc1cc(OC)c2c(-c3cccc(-c4sccc4C(C)=O)c3)cc(=O)oc2c1 | 5170 nM (active) |
| COc1cc2c(cc1OC)C(c1ccc(OC)c(OC)c1OC)CC(=O)N2 (stereo not drawn) | 23100 nM (active) |
| Cc1[nH][nH]c(=O)c1C(c1c(C)[nH][nH]c1=O)c1cn(Cc2ccc(F)cc2)c2ccccc12 | 14600 nM (active) |
| COc1cc(OC)c2c(-c3cccc(-c4cccc(N)c4)c3)cc(=O)oc2c1 | 6510 nM (active) |
| CCOc1cc(C(=O)N/N=C/C(Br)=C/c2ccccc2)cc(OCC)c1OCC | 2590 nM (active) |
| Cc1nn(-c2ccccc2)c(C)c1/C=N/NC(=O)c1cc(-c2ccccc2)n[nH]1 | 2310 nM (active) |
| CCOc1ccc(N(CC(=O)Nc2ccccc2OC)S(=O)(=O)c2ccccc2)cc1 | 5170 nM (active) |
| O=C(NN=C1CCCC1)c1n[nH]c2c1CCC2 | inactive |
| Cc1ccccc1NC(=S)NCc1ccc2c(c1)cc(C)n2C | 1460 nM (active) |
| NC(=S)N=Nc1c(O)n(CCCl)c2ccccc12 | inactive |
| CC(C)(C)NC(=S)N/N=C/c1cccnc1 | inactive |
| CNC(=S)N/N=C1\C(=O)c2cccc3cccc1c23 | 18400 nM (active) |
| CCN(C(=O)c1cnc(NC(C)C)cc1C(F)(F)F)c1ccc(Cl)cc1Cl | inactive |

| SMILES | Potency |
| --- | --- |
| COc1cc(OC)c2c(-c3cccc(-c4ccc(NC(C)=O)cc4)c3)cc(=O)oc2c1 | 2590 nM (active) |
| CC[C@@H]1Cc2cc(O)ccc2C2=C1c1ccc(O)cc1C[C@H]2CC | 14600 nM (active) |
| Cc1ccc(C(=O)O)cc1NC(=S)NC(=O)C(c1ccccc1)c1ccccc1 | inactive |
| CCOC(=O)C(C)N1C(=O)S/C(=C/c2ccc3c(c2)n(C)c(=O)n3C)C1=O (stereo not drawn) | 18400 nM (active) |
| COc1ccccc1NS(=O)(=O)c1ccc(-c2cnc(C3CC3)o2)cc1 | inactive |
| COc1cc(SSc2cc(OC)cc([N+](=O)[O-])c2N)c(N)c([N+](=O)[O-])c1 | inactive |
| COc1ccc(C2CC(=O)Nc3cc(OC)c(OC)cc32)cc1Br (stereo not drawn) | 20600 nM (active) |
| CCOc1ccc(N(CC(=O)Nc2ccccc2OCC)S(=O)(=O)c2c(C)noc2C)cc1 | 2910 nM (active) |
| COc1cc(OC)c2c(-c3cccc(-c4ccc(N(C)C)cc4)c3)cc(=O)oc2c1 | 2060 nM (active) |
| Cc1cccc(C)c1-n1c(C)cc(/C=N/NC(N)=S)c1C | inactive |
| S=C(NCCN1CCOCC1)N/N=C/c1cccs1 | inactive |
| CCOc1ccc(N(CC(=O)Nc2ccccc2C)S(=O)(=O)c2c(C)noc2C)cc1 | 14600 nM (active) |
| CCCc1nnc(NC(=S)Nc2ccccc2)s1 | 164 nM (active) |
| COc1cc(-c2noc(C)c2C#Cc2ccsc2)cc(OC)c1OC | 8200 nM (active) |
| Cc1noc(C)c1COc1cccc(C(=O)OCC(=O)N2CC(=O)Nc3ccccc32)c1 | 20600 nM (active) |
| Cc1ccc(-c2cc(C(=O)N/N=C/c3c(C)nn(-c4ccccc4)c3C)[nH]n2)cc1 | 2310 nM (active) |
| COc1cc(OC)c2c(-c3cccc(-c4ccc(O)cc4)c3)cc(=O)oc2c1 | 2590 nM (active) |
| CC1(CCc2ccc(O)cc2)NC(=O)NC1=O (stereo not drawn) | inactive |
| COc1ccc(NC(=S)N=Nc2c(O)[nH]c3ccccc23)cc1 | inactive |
| O=C(COc1ccc(-c2ccccc2)cc1)N1CCN(S(=O)(=O)Cc2ccccc2)CC1 | inactive |
| Cc1cc(Cl)n2c(nc3ccccc32)c1C#N | 1840 nM (active) |
